GASC-1 inh: inhibitors of human GASC-1 (JMJD2C) demethylase; GST-JMJD2C(1-420) H3K9me3 demethylation, DELFIA europium; inhibition, % at 2.35 µM; 330,000 compounds, 0.069% hits; AID 2099;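 active = more than half of a compound's replicate wells show inhibition beyond 50%, single wells judged on their own value; inconclusive = some, but no more than half, of replicates pass 50% inhibition; inactive = no replicate passes 50% inhibition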;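 note: signal counts dimethyl H3K9 product captured on neutravidin plate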
Target sequence (Q9H3R0 1-420 limits assumed): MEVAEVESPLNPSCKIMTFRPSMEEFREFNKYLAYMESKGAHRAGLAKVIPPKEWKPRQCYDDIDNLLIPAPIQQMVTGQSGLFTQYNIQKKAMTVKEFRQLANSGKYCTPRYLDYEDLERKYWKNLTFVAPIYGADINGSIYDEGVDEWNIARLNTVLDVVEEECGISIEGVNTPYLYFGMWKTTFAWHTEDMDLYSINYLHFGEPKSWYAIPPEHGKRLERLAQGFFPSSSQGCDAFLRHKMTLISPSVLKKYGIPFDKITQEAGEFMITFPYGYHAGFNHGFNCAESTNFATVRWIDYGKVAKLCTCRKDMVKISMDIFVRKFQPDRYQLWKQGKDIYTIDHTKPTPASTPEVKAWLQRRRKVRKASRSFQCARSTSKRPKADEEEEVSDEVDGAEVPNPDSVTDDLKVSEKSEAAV
ALR inh: inhibitors of human sulfhydryl oxidase ALR. P55789. purified ALR, DTT oxidation, H2O2 HRP-luminol luminescence. inhibition, % (test concentration not listed). 290,000 compounds, 3.8% hits. AID 485317;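 active = mean replicate inhibition above about 79%, with every replicate also reaching it, limit read from the data; inconclusive = only one of the two criteria met; inactive = mean below limit and not every replicate reaching it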
SMARCA2 act: activators of SMARCA2 function; MG213 cells, MMTV-luciferase reporter, dexamethasone, overnight; activation, % at 9.1 µM; 370,000 compounds, 1% hits; in the data active = activation above about 7.8%
beta cell repl: inducers of beta-cell replication in MIN6 cells | MIN6 cells proliferation, ATPlite luminescence, 48 h; cells starved in 0.2% serum; 100% = growth in 10% serum | 330,000 compounds, 0.29% hits | AID 2380 | proliferation, % at 10 µM;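 active = compounds whose signal lies at least 3.5 SD above the mean of all wells on their plate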
Exocytosis inh: lytic granule exocytosis inhibition | inhibition, % at 10 µM | AID 651702 | 360,000 compounds, 0.66% hits | TALL-104 LAMP-1 surface exposure, flow cytometry; cells stimulated with thapsigargin and PMA;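 active = inhibition above about 55%, limit read from the data; inconclusive = no clear call, values can overlap the other calls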
PfM18AAP inh: blocks P. falciparum M18 aspartyl aminopeptidase; recombinant PfM18AAP, H-Glu-NHMec fluorogenic cleavage; inhibition, % at 7.35 µM; 290,000 compounds, 1.2% hits; AID 1822;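 active = inhibition above the campaign mean inhibition over all tested compounds plus 3 SD, cut at about 28% in these data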
Of the large screens only hits and unclear results are named; the others gave an inactive call. Only some compounds are listed: those with a hit (about 5.4% of all), similar ones and a draw of the others.

CCOC(=O)c1ccc(N2C(=O)CC(SCC(=O)Nc3ccc(S(N)(=O)=O)cc3)C2=O)cc1 (configuration not stated)	ALR inh 99
Cc1ccccc1NC(=O)N(C)[C@H]1C[C@H]2c3[nH]c4c(-c5ccc6c(c5)OCO6)cccc4c3CCN2C(=O)[C@H]1[C@H](C)O	none (no result: GASC-1 inh, ALR inh, beta cell repl, Exocytosis inh, PfM18AAP inh)
CCOc1ccc(N/N=C(/C#N)C(N)=O)cc1	ALR inh 97.7
C=CCn1c(SCc2nc3sc(C(=O)O)c(C)c3c(=O)[nH]2)nnc1-c1ccc(C(C)(C)C)cc1	ALR inh 98.1
COC(=O)c1cccc(CN2C(=O)C(C)Oc3ccc(C)cc32)c1 (configuration not stated)	none (no result: GASC-1 inh, ALR inh, beta cell repl, PfM18AAP inh)
CC(C(=O)NC1C=CS(=O)(=O)C1)N1C(=O)/C(=C/c2cccc(Cl)c2)SC1=S (configuration not stated)	none
COc1ccc(Oc2c(C)nc(SCC(=O)c3ccc(Cl)cc3)[nH]c2=O)cc1	ALR inh 88
COc1ccc(N2CCN(CC(=O)NCc3ccccc3)CC2)cc1	none
Cc1[nH]c2ccccc2c1-c1csc(NC(=O)CSCC(=O)O)n1	ALR inh 100
CCCS(=O)(=O)N1CCN=C1SCc1cccnc1	ALR inh 99
COc1cccc(OC(C)CCN2CCC(C(O)(c3ccccc3)c3ccccc3)CC2)c1 (configuration not stated)	none (no result: GASC-1 inh, ALR inh, beta cell repl, Exocytosis inh, PfM18AAP inh)
O=C(c1ccccc1Br)N1CCc2c([nH]c3ccccc23)C1	ALR inh 83.3
CC(=O)N1CCC(=NNC(=O)c2cccs2)CC1	ALR inh 77
COCCCN1C(=O)[C@H](CC(=O)N2CCN(C(=O)c3ccco3)CC2)[C@]2(C(=O)OC)CCCCC=C12	none (no result: GASC-1 inh, ALR inh, beta cell repl, Exocytosis inh, PfM18AAP inh)
Nc1nc(CSc2ncn[nH]2)nc(Nc2ccc(F)cc2)n1	none
CCN(CC)c1ccc2cc(C(C)=O)c(=O)oc2c1	none
COc1ccc(C2c3[nH]c4ccccc4c3C[C@H]3C(=O)N(C)CC(=O)N23)cc1OC (some centres not stated)	ALR inh 98
CCOC(=O)CNC(=O)N(C)[C@H]1C[C@H]2c3[nH]c4c(-c5ccccc5)cccc4c3CCN2C(=O)[C@H]1[C@H](C)O	none (no result: GASC-1 inh, ALR inh, beta cell repl, Exocytosis inh, PfM18AAP inh)
Cc1ccccc1NC(=O)C[C@H]1CC[C@H]2[C@@H](COc3ccc(NC(=O)Nc4ccccc4)cc3C(=O)N2C)O1	none (no result: GASC-1 inh, ALR inh, beta cell repl, Exocytosis inh, PfM18AAP inh)
c1ccc(Nc2nc(CSc3ncn[nH]3)cs2)cc1	ALR inh 94, PfM18AAP inh 60
c1ccc2c(NC3CCCC3)nnc(NC3CCCC3)c2c1	ALR inh 98.4
CC(C)Cn1c(-c2csc3ccccc23)n[nH]c1=S	ALR inh 94.6
O=C(N[C@@H](Cc1cccnc1)C(=O)N1CCC[C@H]1C(=O)NCc1ccccc1)c1ccccc1	none (no result: GASC-1 inh, ALR inh, beta cell repl, Exocytosis inh, PfM18AAP inh)
Nc1nc(-c2ccc3ccccc3c2)cs1	ALR inh 98
COC(=O)c1c(C)[nH]c(C(=O)N2CCN(c3ccc(OC)cc3)CC2)c1C	ALR inh 95.6 (no result: beta cell repl, Exocytosis inh)
CCn1c(-c2ccc(Cl)cc2)n[nH]c1=S	ALR inh 97.7
C[C@@H]1CN([C@@H](C)CO)C(=O)CCCn2cc(nn2)CO[C@H]1CN(C)C(=O)Nc1ccc2c(c1)OCO2	none (no result: GASC-1 inh, ALR inh, beta cell repl, Exocytosis inh, PfM18AAP inh)
Cc1ccc(S(=O)(=O)Nc2nc(C)c(NC(=O)OCCCl)s2)cc1	ALR inh 98
O=C(Cn1cc([N+](=O)[O-])cn1)Nc1ccccn1	none
COc1ccc(CC(=O)NCC2CCCN(Cc3ccc(SC)cc3)C2)cc1 (configuration not stated)	none (no result: ALR inh)
Cc1ccc(C=NNC(=O)CSc2nc3sc4c(c3c(=O)n2-c2ccccc2)CCCC4)s1	none (no result: GASC-1 inh, ALR inh, beta cell repl, Exocytosis inh, PfM18AAP inh)
Cc1occc1C(=O)N/N=C/C=C/c1ccc(N(C)C)cc1	ALR inh 99
CCOC(=O)C1CCN(C2=NC(=O)/C(=C/c3ccc(Cl)cc3)S2)CC1	ALR inh 96
O=C(O)c1cc(N/N=C/C=C/c2ccccc2)ccc1Cl	ALR inh 99

Compound activity from PubChem BioAssay.
